Data from PubChem BioAssay (NCI).
About 83,000 compounds went through this panel and 20% of them were active in at least one assay; those are over-represented in the sample as a whole.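 How to read the values: 0–100, growth inhibition (40 = 60% inhibited); 0, no net growth; -100 to 0, cell death (-40 = 40% of starting cells died; -100 = all dead).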 A number with no mark means an inactive call. Calls of active or inactive are those of the source. How the source made its calls: active means growth percent below 10; inactive means the rest.

Experiments:
Test in all cases: NCI-60 one-dose screen, 48 h (100 = growth as untreated, 0 = no growth, -100 = all killed)
Conditions in all cases: 10 µM unless noted
NCI-H23 lung = system: NCI-H23 lung
NCI-H226 lung = system: NCI-H226 lung
NCI-H322M lung = system: NCI-H322M lung
HOP-62 NSCLC = system: HOP-62 NSCLC
NCI-H460 lung = system: NCI-H460 lung
HOP-92 NSCLC = system: HOP-92 NSCLC
NCI-H522 lung = system: NCI-H522 lung
A549/ATCC NSCLC = system: A549/ATCC NSCLC
786-0 renal = system: 786-0 renal
COLO 205 colon = system: COLO 205 colon
DU-145 prostate = system: DU-145 prostate
K-562 leukemia = system: K-562 leukemia
MALME-3M melanoma = system: MALME-3M melanoma
MDA-MB-231 breast = system: MDA-MB-231 breast
RXF 393 renal = system: RXF 393 renal
SF-268 CNS = system: SF-268 CNS
SF-295 CNS = system: SF-295 CNS
SF-539 CNS = system: SF-539 CNS
UACC-257 melanoma = system: UACC-257 melanoma
M14 melanoma = system: M14 melanoma

Row | Compound | growth (NCI-H23 lung) | growth (NCI-H226 lung) | growth (NCI-H322M lung) | growth (HOP-62 NSCLC) | growth (NCI-H460 lung) | growth (HOP-92 NSCLC) | growth (NCI-H522 lung) | growth (A549/ATCC NSCLC) | growth (786-0 renal) | growth (COLO 205 colon) | growth (DU-145 prostate) | growth (K-562 leukemia) | growth (MALME-3M melanoma) | growth (MDA-MB-231 breast) | growth (RXF 393 renal) | growth (SF-268 CNS) | growth (SF-295 CNS) | growth (SF-539 CNS) | growth (UACC-257 melanoma) | growth (M14 melanoma)
1 | CN1CCN(Cc2ccc(NC(=O)c3cncc(C#Cc4c(N)ncc5cc(F)ccc45)c3)cc2C(F)(F)F)CC1 | -39.5% (active) | 22.2% | 40.5% | 45.1% | -19.8% (active) | -14.2% (active) | 34.4% | 45% | -94% (active) | -20.5% (active) | -88% (active) | -50% (active) | -75.3% (active) | -90.4% (active) | -59.9% (active) | 38.6% | 59.5% | 9.53% (active) | 41.5% | -75.8% (active)
2 | CC(C)n1cc(C2=C(c3cccc4ccccc34)C(=O)NC2=O)c2cc(Br)ccc21 | 49% | 37.8% | 87.5% | 78.5% | 67.5% | 158% | 79.9% | 60.5% | 54.9% | 62.2% | 71% | 34.8% | 122% | 91.2% | 24.4% | 67.5% | 63.9% | 60.9% | 111% | 76.1%
3 | O=c1cc(-c2nccc3c2[nH]c2ccccc23)c2cc(Cl)ccc2o1 | 60.7% | 49.5% | 81.6% | 32.7% | 21.5% | 26.1% | 14.4% | 42.3% | 27.9% | 68.7% | 79.8% | 15.1% | 49.8% | 62.5% | 82.2% | 54.6% | 13.9% | 17.6% | 35.4% | 17.3%
4 | C=C(C)[C@@H]1CC[C@]2(COCCCNCCCN)CC[C@]3(C)[C@H](CC[C@@H]4[C@@]5(C)CC[C@H](OCCCN)C(C)(C)[C@@H]5CC[C@]43C)[C@@H]12 | -73.2% (active) | 45.2% | 41.7% | -59.1% (active) | -83% (active) | 75.3% | -69.6% (active) | -66.6% (active) | -83.6% (active) | -31.1% (active) | -49.5% (active) | -40% (active) | -88.1% (active) | -85.6% (active) | 28.8% | -35% (active) | 102% | -95.7% (active) | 13.8% | -83% (active)
5 | O=C(O)/C=C/c1cn(-c2ccccc2)nc1-c1ccc(F)cc1 | 96.2% | 95.1% | 87% | 81.7% | 101% | 84.3% | 98.2% | 82.2% | 96.1% | 104% | 115% | 100% | 105% | 95% | 113% | 83.7% | 87.7% | 92.6% | 80.7% | 90%
6 | O=C(/C=C/c1ccc([N+](=O)[O-])cc1)c1cccc(Nc2nc(Nc3ccccc3)nc(Nc3ccccc3)n2)c1 | 60.9% | 82.6% | 75.9% | 69.2% | 81.1% | -2.76% (active) | 78.7% | 72.7% | 70.5% | 65.1% | 77.3% | 60.8% | 87.5% | 70.9% | -39.7% (active) | 85.5% | 79.7% | 74.7% | 98.7% | 74.5%
7 | CCCCCCCC/C=C\CCCCCCCCOc1ccc(CC(=O)NCC[N+]2(C)CCCC2)cc1 | 58.7% | 66.4% | 88.5% | 22.5% | 25.3% | 57.4% | 48.7% | 73.7% | 48.6% | -74.1% (active) | 78.4% | 41.6% | 66% | 59.8% | -45.3% (active) | 62.8% | 74.8% | 65.4% | 77.3% | 71.4%
8 | COc1cc(C)cc(-c2c(-c3cc(N4CC(O)C4)nc(-c4cccnc4)n3)cnn2C)c1 | 77.9% | 91.5% | 101% | 111% | 90.8% | 74.7% | 86.5% | 84.9% | 81.6% | 104% | 89.5% | 80.1% | 104% | 55% | 77.9% | 98.5% | 92.8% | 94.3% | 109% | 90.6%
9 | CCOC(=O)c1cnc2sc(-c3ccc(OC)cc3)nc2c1Cl | 82% | 99.2% | 89.2% | 112% | 100% | 94.7% | 97.8% | 106% | 115% | 123% | 96.3% | 107% | 76.3% | 101% | 101% | 103% | 105% | 104% | 101% | 79.1%
10 | COc1cc(/C=C/C(=O)c2ccc(-n3cc(CN4CCN(c5cc6c(cc5F)c(=O)c(C(=O)O)cn6C5CC5)CC4)nn3)cc2)cc(OC)c1OC | 77.6% | 74.8% | 88.8% | 85.4% | 85.9% | 88% | 88% | 90.5% | 72.2% | 112% | 92.3% | 60.7% | 87.7% | 66.4% | 55.7% | 77.2% | 81.9% | 82.5% | 90.1% | 88.1%
11 | O=C1/C(=C/c2ccccc2)COc2ccc(O)cc21 | 97.2% | 104% | 99.3% | 104% | 103% | 93.7% | 73.5% | 90.5% | 86.9% | 93.2% | 88.5% | 17.5% | 106% | 92.9% | 105% | 90.6% | 107% | 108% | 98.2% | 85.8%
12 | O=C(Nc1ncc(Cc2ccc(Cl)cc2)s1)c1ccc2c(c1)OCCO2 | 37% | 23.5% | 46.8% | 26.8% | 8% (active) | 60.6% | 2.46% (active) | 18% | 38.7% | -13.7% (active) | 16.6% | 8.41% (active) | 57.8% | 10.9% | 3.74% (active) | 42.9% | 11.7% | -4.99% (active) | 44.1% | 17.3%
13 | N=C(N)c1ccc(-c2ccc(-c3ccc(Cl)cc3Cl)s2)nc1 | 85.2% | 91.7% | 60.9% | 90.7% | -60.1% (active) | 84.2% | 29% | 33.1% | 85.4% | -27.1% (active) | 28.7% | -1.71% (active) | 100% | 74.3% | 79.8% | 89.8% | 58.4% | 83.5% | 101% | 74.7%
14 | COc1cc(/C=C2\CN(S(=O)(=O)c3ccc(C)cc3)C/C(=C\c3cc(CN4CCCC4)c(O)c(OC)c3)C2=O)cc(CN2CCCC2)c1O | -53.5% (active) | 31.9% | 10.8% | 4.13% (active) | -67.4% (active) | -16.7% (active) | -36.2% (active) | 21.2% | -74.7% (active) | -49.4% (active) | -12.5% (active) | 1.26% (active) | -81.5% (active) | -20.3% (active) | -87.8% (active) | 1.82% (active) | -40.3% (active) | -55.6% (active) | 57.7% | -66.4% (active)
15 | C(=N\Nc1nnc2n1N=C(c1ccccc1)CS2)/c1ccc(OCc2ccccc2)cc1 | 103% | 88.9% | 107% | 110% | 106% | 110% | 88.1% | 91.1% | 110% | 112% | 104% | 57.6% | 125% | 108% | 80.1% | 115% | 101% | 102% | 103% | 113%
16 | CC1=C([Se]CC(OC(=O)[C@@H](CO)NC(=O)OC(C)(C)C)C(=O)NCCCCCC(=O)OCc2ccccc2)C(=O)c2ccccc2C1=O (stereo not given in full) | -77.8% (active) | -85.4% (active) | -74% (active) | -100% (active) | -4.97% (active) | -75.3% (active) | -94.6% (active) | -24% (active) | -97.3% (active) | 10.2% | -54.6% (active) | -4.48% (active) | -68.1% (active) | -54.4% (active) | -99.4% (active) | -2.71% (active) | -38.4% (active) | -92.6% (active) | -94% (active) | -95% (active)
